Values joined by “and” are separate entries in the source; they are usually repeats but may differ in a detail not shown here. Equal values may be shown once. A number with no mark means an inactive call. Inconclusive results are not listed. Active and inactive are the calls of the source. Calls follow the shape of the dose curve; as a rule, active = well fitted curve in the direction sought with a large enough effect; inconclusive = small, poorly fitted or top-dose-only effect, or another doubt; inactive = no such curve, though single readings can be large; an effect the other way counts as inactive or inconclusive. Residues, ends and D or L forms follow the SMILES beside them. *: point of attachment. Cbz = O=C(OCc1ccccc1)*

Drawing on PubChem BioAssay (NCATS), this text covers Potency, max response and outcome for 38 compounds.

Assay [1] concerns the target Single-stranded DNA cytosine deaminase (Homo sapiens) (UniProt Q9GZX7). Description: Validation qHTS assay for inhibitors of Activation Induced Cytidine Deaminase (AID): AID signal (AID 1347429). Also: % is scaled to controls: 0 for no effect and ±100 for the full control effect. Summed up: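 Compounds (up to 114 uM final) are tested against AID plus UDG using DJC20/DJC23 FRET substrate. Reactions incubate 4 hr at room temperature, receive NaOH for 30 min, and are read at Ex 540/Em 590 nm.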
On the technique in general: In qHTS, concentration-response curves come from the screen itself.

The nature of assay [2]: Primary qHTS for inhibitors of La Crosse Virus (LACV) - induced cell death in SH-SY5Y cells (AID 1508616). Also: potency is read from the fitted curve at half-maximal effect. Summed up:
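Screening measures cell viability in LACV-infected SH-SY5Y cultures. Compound was added before virus (0.01 MOI), and ATP was detected by luminescence 6 days later.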

For assay [3], the target named is Calcium and integrin-binding protein 1 (Homo sapiens) (UniProt Q99828). The assay is described as follows: Validation qHTS for Identification of Calcium Integrin Binding protein 1 (CIB1) Competitor (AID 1508618). Also: % is scaled to controls: 0 for no effect and ±100 for the full control effect. In short, it runs like this:
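CIB1-GST (1 uM final) in 5 mM HEPES pH 7.4, 125 mM NaCl, 5 mM CaCl2, 0.01% Tween20 was preincubated 15 min at room temperature with compound (up to 114 uM), then FITC-alphaIIb peptide (100 nM) added for 15 min; fluorescence polarization read.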

A short description of assay [4]: Primary qHTS for small molecule stabilizers of the endoplasmic reticulum resident proteome: Secreted ER Calcium Modulated Protein (SERCaMP) assay (AID 1508630). Also: potency is read from the fitted curve at half-maximal effect. In short, it runs like this:
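The SH-SY5Y reporter protocol was run at 3 concentrations up to 38.3 uM (primary) or 11 concentrations (follow-up): 16 h compound, 100 nM thapsigargin for 4 h, then extracellular luciferase luminescence.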

In the next assay the target is Papain (Carica papaya) (UniProt P00784). Description: Primary qHTS assay for inhibitors of the protease papain (AID 1645873).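 Also: papain turnover of Z-FR-AMC read as the AMC fluorescence gain over 10 min.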 Also: potency is read from the fitted curve at half-maximal effect.
Chain of Papain (Carica papaya) (P00784 whole entry, looked up): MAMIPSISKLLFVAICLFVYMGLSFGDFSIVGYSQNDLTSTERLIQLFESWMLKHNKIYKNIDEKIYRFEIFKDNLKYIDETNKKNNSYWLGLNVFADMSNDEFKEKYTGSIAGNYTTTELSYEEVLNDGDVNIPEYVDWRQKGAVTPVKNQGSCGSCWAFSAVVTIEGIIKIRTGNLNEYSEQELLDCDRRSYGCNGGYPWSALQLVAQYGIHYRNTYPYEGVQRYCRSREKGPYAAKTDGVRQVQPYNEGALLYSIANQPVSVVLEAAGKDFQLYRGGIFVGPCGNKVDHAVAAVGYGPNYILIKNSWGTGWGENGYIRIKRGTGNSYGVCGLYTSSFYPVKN
A short description of assay [5]: Counterscreen qHTS for small molecule stabilizers of the endoplasmic reticulum resident proteome: GLuc-NoTag assay (AID 1508627).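 Also: SH-SY5Y cells given compound then 100 nM thapsigargin to empty ER calcium; series mostly up to about 76 µM; 0% = thapsigargin alone and -100% = DMSO vehicle control.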 Summed up:
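Counterscreen line: SH-SY5Y-GLuc-NoTag. Seed, 5 h; compound, 19 h; thapsigargin 100 nM, 4 h; 37C/5% CO2. Readout: secreted GLuc luminescence, coelenterazine 0.07x final, no lysis.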
(A counterscreen serves to expose hits that act by an unwanted route or on another target.)

A short description of assay [6]: Confirmatory qHTS for small molecule stabilizers of the endoplasmic reticulum resident proteome: Secreted ER Calcium Modulated Protein (SERCaMP) assay (AID 1508628). Also: nearly all actives have a fitted effect of over 40% in size. Also: potency is read from the fitted curve at half-maximal effect. Summed up:
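GLuc-SERCaMP-expressing SH-SY5Y cells, pretreated 16 h with compound, are challenged with thapsigargin to empty ER calcium stores; after 4 h, coelenterazine is added directly to the medium and luminescence is imaged.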

Assay [7] can be described thus: Cell Viability qHTS for small molecule stabilizers of the endoplasmic reticulum resident proteome (AID 1508629).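 Also: compound exposure about 46 h in total before the viability read.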 Also: potency is read from the fitted curve at half-maximal effect.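 As to max response: human SH-SY5Y neuroblastoma cells carrying the GLuc-SERCaMP reporter; % is scaled to controls: 0 for no effect and ±100 for the full control effect.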 Conditions: cell viability counter-screen, 100 nM thapsigargin for final 4 h.
The target of assay [8] is Calcium and integrin-binding protein 1 (Homo sapiens) (UniProt Q99828). The assay is described as follows: Primary qHTS for Identification of Calcium Integrin Binding Protein 1 (CIB1) Competitor (AID 1508620).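 Also: GST tagged CIB1 binding a fluorescein labelled alphaIIb integrin peptide tracer; top concentration of the series differs between compounds; % is scaled to controls: 0 for no effect and ±100 for the full control effect.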 Summed up:
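Fluorescence polarization competition: GST-tagged CIB1 (1 uM final) preincubated with compound 15 min at room temperature, then FITC-labelled alphaIIb peptide (100 nM final) added. After 15 min at room temperature, polarization read at Ex 480/Em 540.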

Chain of Single-stranded DNA cytosine deaminase (Homo sapiens) (Q9GZX7 whole entry, looked up): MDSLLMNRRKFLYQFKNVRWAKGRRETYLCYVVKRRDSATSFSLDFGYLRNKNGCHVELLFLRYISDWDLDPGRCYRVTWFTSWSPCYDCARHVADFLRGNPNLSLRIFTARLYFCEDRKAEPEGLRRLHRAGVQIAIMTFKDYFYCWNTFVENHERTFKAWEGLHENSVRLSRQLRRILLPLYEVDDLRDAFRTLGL
Chain of Calcium and integrin-binding protein 1 (Homo sapiens) (Q99828 whole entry, looked up): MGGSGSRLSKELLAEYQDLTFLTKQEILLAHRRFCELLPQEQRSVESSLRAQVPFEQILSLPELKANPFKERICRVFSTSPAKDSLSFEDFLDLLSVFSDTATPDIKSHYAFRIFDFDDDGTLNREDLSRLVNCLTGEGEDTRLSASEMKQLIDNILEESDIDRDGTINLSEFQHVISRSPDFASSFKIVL

`C=C(C)C1CC=C(C(=O)O)CC1` (stereo unspecified): the Potency result (in assay [1]; in assay [2]; in assay [3]; in [4]; in the assay with Papain (Carica papaya)) was “inactive” each time.

Take `N#CC(=C(\N)Sc1ccccc1N)/C(C#N)=C(/N)Sc1ccccc1N`: the Potency entry in assay [1] and in [2] was “inactive” in each case.

Turning to `CC(C)[C@H](NC(=O)OCc1ccccc1)C(=O)N[C@H](C=O)Cc1ccccc1` (Cbz-Val-Phe-aldehyde), the Potency result in assay [1], in [2], in assay [3] and in assay [4] was “inactive” each time.

Turning to `NC(=Nc1ccccc1)NC(=O)c1nc(Cl)c(N)nc1N`, the Potency result in assay [1], in assay [2], in assay [3], in assay [5] and in assay [6] was “inactive” each time. Moreover, in the assay with Papain (Carica papaya), the Potency was 25.1 µM (active).

On to `COc1cccc(OC)c1OCCNCC1CSc2ccccc2O1` (stereo unspecified), for which the Potency result in assay [1], in assay [2] and in [3] was “inactive” in each case.

Regarding `COCc1nc2c([nH]1)c(=O)n(C)c(=O)n2CC(C)C`, the Potency result (in assay [1]; in [2]; in assay [3]; in assay [4]; with Papain (Carica papaya)) was “inactive” each time.

As to `CN1CCc2cc(Cl)c(O)cc2[C@@H](c2ccccc2)C1`, the Potency entry in assay [1], in assay [2], in assay [3], in [6] and in assay [4] was “inactive” in each case.

On to `O=S(=O)(c1cccc2c(Cl)cccc12)N1CCCNCC1`, for which the Potency entry (in assay [1]; in assay [2]; in [3]; in assay [5]; in assay [6]; with Papain (Carica papaya)) was “inactive” in each case.

As to `CCn1c(=O)[nH]c2cc(Cl)c(Cl)cc21`, the Potency entry (in assay [1]; in [2]; in [3]; in [4]; with Papain (Carica papaya)) was “inactive” in each case.

For the compound `COC(=O)[C@H](NC(=O)c1cc(-c2ccccc2)nc2ccccc12)c1ccccc1`, the Potency result in assay [1], in [2], in [3] and in assay [4] was “inactive” each time.

As for `O=C(O)[C@H]1NCCC[C@H]1C(=O)O`, the Potency entry (in [1]; in assay [2]; in [3]; in assay [4]; in the assay with Papain (Carica papaya)) was “inactive” throughout.

Regarding `CCCCOC(=O)NS(=O)(=O)c1sc(CC(C)C)cc1-c1ccc(Cn2c(CC)nc3c(C)cc(C)nc32)cc1`, the Potency result (in assay [1]; in assay [2]; in [3]; with Papain (Carica papaya)) was “inactive” each time. The Potency in [6] was 15.8 µM (active).

With `O=C(O)CCC(=O)N1CCCC1C(=O)O` (stereo unspecified), the Potency entry (in assay [1]; in assay [2]; in assay [3]; in assay [5]; in assay [6]; in the assay with Papain (Carica papaya)) was “inactive” each time.

As to `O=C(O)Cc1ccc(O)c(O)c1`, the Potency result in assay [1], in assay [2], in assay [3] and in assay [4] was “inactive” throughout.

As for `Nc1nc2c(cnn2CCc2ccccc2)c2nc(-c3ccco3)nn12`, the Potency result in assay [1], in assay [2], in assay [3] and in assay [4] was “inactive” each time.

As for `Cc1ccc2c(c1)C(N1CCN(C)CC1)=Nc1cccnc1N2`, the Potency entry in [1], in assay [2] and in assay [3] was “inactive” each time.

With `Cc1nc(N=Nc2ccc(S(=O)(=O)O)cc2S(=O)(=O)O)c(COP(=O)(O)O)c(C=O)c1O`, the Potency result in [1], in assay [2], in [3], in [5], in assay [6] and in assay [4] was “inactive” in each case. In the assay with Papain (Carica papaya), the Potency result was “inactive”.

Turning to `CCCCCCCCCCCCCCC[C@H](O)[C@H](N)CO`, the Potency result (in assay [1]; in assay [2]; in assay [3]; in assay [5]; in assay [6]; with Papain (Carica papaya)) was “inactive” in each case. In addition, in assay [7], the max response is -0.696%.

With `CC(N)(Cc1ccc(O)c(O)c1)C(=O)O` (stereo unspecified), the Potency entry in assay [1], in assay [2] and in [3] was “inactive” in each case.

In the case of `NC1CCN(O)C1=O` (stereo unspecified), the Potency entry in [1], in [2] and in [3] was “inactive” in each case.

For `COc1ccc(CCN(C)CCc2ccc(OC)c(OC)c2)cc1OC`, the Potency result in assay [1], in assay [2], in [3], in [5], in assay [6] and in assay [4] was “inactive” each time. In the assay with Papain (Carica papaya), the Potency result was “inactive”. Besides, in assay [7], the max response was 1.86%.

In the case of `CCCC(=O)NCCc1c2n(c3ccc(OC)cc13)CCCc1ccccc1-2`, the Potency result in [1], in assay [2] and in assay [3] was “inactive” each time.

With `CCC1(O)CC2CN(CCc3c([nH]c4ccccc34)[C@@](C(=O)OC)(c3cc4c(cc3OC)N(C)C3[C@]45CCN4CC=C[C@@](CC)([C@@H](OC(C)=O)[C@]3(O)C(=O)OC)[C@H]45)C2)C1` (stereo partly specified), the Potency result in assay [1] and in assay [2] was “inactive” throughout.

As for `Cn1cc(C(=O)OCC2CCN(CCNS(C)(=O)=O)CC2)c2ccccc21`, the Potency entry (in assay [1]; in [2]; in assay [3]; in assay [4]; in the assay with Papain (Carica papaya)) was “inactive” each time.

For the compound `O=c1[nH]ccc2c(O)cccc12`, the Potency entry (in assay [1]; in [2]; in assay [3]; in assay [4]; in the assay with Papain (Carica papaya)) was “inactive” in each case.

With `COc1cc(/C=C(\C#N)C(=O)c2ccc(O)c(O)c2)cc(I)c1O`, the Potency result in [1], in assay [2] and in [3] was “inactive” in each case. The max response in assay [7] is 17.8%. Further, the Potency in assay [4] is 11.2 µM (active).

`C=CC1(C)CC(=O)C2(O)C(C)(O1)C(OC(C)=O)C(O)C1C(C)(C)CCC(O)C12C` (stereo unspecified): the Potency entry in assay [1], in assay [2], in assay [3] and in [4] was “inactive” throughout.

Regarding `CN[C@H](CC(=O)O)C(=O)O`, the Potency entry (in assay [1]; in assay [2]; in [3]; in assay [4]; with Papain (Carica papaya)) was “inactive” in each case.

For the compound `CCCc1c(OCCCOc2ccc(OCC(=O)O)cc2)ccc(C(C)=O)c1O`, the Potency result in assay [1] and in assay [2] was “inactive” throughout.

For `N[C@H](C(=O)O)[C@H](O)C(=O)O`, the Potency entry (in assay [1]; in assay [2]; in [3]; in assay [4]; in the assay with Papain (Carica papaya)) was “inactive” throughout.

On to `Nc1ncnc2c1c(-c1ccc(Oc3ccccc3)cc1)cn2C1CCCC1`, for which the Potency entry (in [1]; in [2]; in assay [3]; in assay [4]; in the assay with Papain (Carica papaya)) was “inactive” throughout. For the same compound, in [8], the result was inactive.

With `CCCCCCCC/C=C\CCCCCCCC(=O)NCCc1ccc(O)c(O)c1`, the Potency result (in assay [1]; in assay [3]; in [5]; with Papain (Carica papaya)) was “inactive” in each case. Besides, the Potency was 2.82 µM (active) in assay [2]; 5.01 µM (active) in [6]; 3.98 µM (active) and 7.08 µM (active) in [7].

With `CC(C)NCC(O)COc1ccc(CC(N)=O)cc1` (stereo unspecified), the Potency result (in [1]; in [2]; in assay [3]; in assay [4]; in the assay with Papain (Carica papaya)) was “inactive” throughout.

Consider `CCCCCCN(CCCCCC)C(=O)Cc1c(-c2ccc(F)cc2)[nH]c2ccccc12`, for which the Potency result in assay [1], in assay [2], in assay [3] and in [4] was “inactive” each time.

Regarding `NC(C(=O)N[C@@H]1C(=O)N2C(C(=O)O)=C(Cl)CS[C@H]12)c1ccccc1` (stereo partly specified), the Potency entry in assay [1], in [2] and in [3] was “inactive” in each case.

Consider `CC1CCN=C(N)S1` (stereo unspecified), for which the Potency entry (in [1]; in assay [2]; in [3]; in assay [4]; with Papain (Carica papaya)) was “inactive” in each case.

For the compound `Cc1ccccc1/C=C/C1=NCCN1`, the Potency result (in assay [1]; in assay [2]; in [3]; with Papain (Carica papaya)) was “inactive” each time. The Potency in assay [6] was 11.2 µM (active).

For `Nc1ccc(-c2ccc3ccccc3n2)cc1`, the Potency result in assay [1], in assay [2], in assay [3] and in assay [5] was “inactive” in each case. Also, the max response in assay [7] is -7.29%.
